Shown is part of a subset that was picked to be rich in hits.
IL-1B inflam inh: qHTS for Inhibitors of Inflammasome Signaling: IL-1-beta AlphaLISA Primary Screen; THP-1 LPS/ATP IL-1B secretion, AlphaLISA, 16 h; hits give low values; activity change, % at 57.5 µM; 4.7% of 360,000 active; AID 743279, 2014; in the data active = activity change below about -50%; inconclusive = mostly about -30% to -49%
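Secreted IL-1B measured by AlphaLISA bead assay after 16 h compound exposure of THP-1 cells; compounds (final up to 57.5 uM) added 1 h before LPS (250 ng/mL) and ATP (1.25 mM) stimulation; lower signal means less secretion.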
DT40 TDP1 CPT: qHTS for Inhibitors of human tyrosyl-DNA phosphodiesterase 1 (TDP1): qHTS in cells in presence of CPT. chicken DT40 Tdp1-/-;hTDP1 cells + 20 nM CPT, ATP luminescence, 48 h. Potency, µM (top dose mostly 46.2 µM), hits mostly inhibitors. 12% of 420,000 active. AID 686979, 2013; note: nearly all actives have a fitted effect of over 55% in size
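Chicken DT40 Tdp1-/- cells complemented with human TDP1, 400 cells/well, exposed to compounds plus 20 nM camptothecin for at least 48 h at 37 C; viability read as ATP content by CellTiter-Glo luminescence.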
HT1080NT lethal: qHTS for induction of synthetic lethality in tumor cells producing 2HG: qHTS for the HT-1080-NT fibrosarcoma cell line; HT-1080-NT fibrosarcoma viability, CellTiter-Glo ATP luminescence, 48 h; Potency, µM (doses to about 46.1 µM), hits mostly cytotoxic; 1.6% of 360,000 active;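 note: NT is the 2HG producing partner of a matched IDH1 knockdown line; nearly all actives have a fitted effect of over 55% in size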
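A 48-hour cytotoxicity screen used HT-1080-NT cells plated 2 hours before compound delivery. ATP-based CellTiter-Glo luminescence measured viability, normalized to DMSO and no-cell controls.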
TDP1 cell noCPT: qHTS for Inhibitors of human tyrosyl-DNA phosphodiesterase 1 (TDP1): qHTS in cells in absence of CPT; DT40 Tdp1-/- hTDP1 cells, no CPT, ATP luminescence, 48 h; Potency, µM (top dose mostly 46.2 µM), usual class: inhibitors; 15% of 420,000 active; note: nearly all actives have a fitted effect of over 55% in size
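Compound effects on proliferation are scored in DT40 Tdp1-/-;hTDP1 cells in the absence of CPT. ATP levels (CellTiter-Glo luminescence) are recorded after a ≥48 hr, 37 °C incubation.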
ALOX12 inh: Primary qHTS assay for inhibitors of human arachidonate 12S-lipoxygenase (ALOX12): Round 2; Polyunsaturated fatty acid lipoxygenase ALOX12 (Homo sapiens), P18054; Potency, µM (highest dose often 108 µM), actives largely listed as inhibitors; purified 12hLO, xylenol orange hydroperoxide absorbance; 1.1% of 580,000 active
Target sequence (P18054 whole entry, looked up): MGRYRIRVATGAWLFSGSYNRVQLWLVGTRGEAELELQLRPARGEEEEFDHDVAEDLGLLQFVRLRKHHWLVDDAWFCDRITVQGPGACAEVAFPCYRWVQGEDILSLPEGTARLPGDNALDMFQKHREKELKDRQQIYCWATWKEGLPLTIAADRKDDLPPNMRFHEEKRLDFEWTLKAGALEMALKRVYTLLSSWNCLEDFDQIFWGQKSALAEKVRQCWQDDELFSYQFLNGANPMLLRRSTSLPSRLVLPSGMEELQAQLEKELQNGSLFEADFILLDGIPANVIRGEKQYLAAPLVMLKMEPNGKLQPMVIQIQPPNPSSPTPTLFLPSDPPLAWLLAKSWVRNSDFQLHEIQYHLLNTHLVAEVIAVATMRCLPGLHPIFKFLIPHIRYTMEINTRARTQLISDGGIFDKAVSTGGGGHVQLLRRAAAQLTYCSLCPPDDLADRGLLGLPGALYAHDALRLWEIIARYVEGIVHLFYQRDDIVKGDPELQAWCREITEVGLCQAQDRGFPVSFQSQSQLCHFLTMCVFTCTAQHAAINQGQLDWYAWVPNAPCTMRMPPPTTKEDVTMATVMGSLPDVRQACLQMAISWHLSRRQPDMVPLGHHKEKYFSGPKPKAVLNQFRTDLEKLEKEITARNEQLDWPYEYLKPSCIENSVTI
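Hydroperoxide product was detected by ferrous iron/xylenol orange as the 573 to 405 nm absorbance ratio. Arachidonic acid at 40 uM (final) was turned over for 30 min at room temperature by 150 nM human 12hLO, pH 7.0 Hepes buffer, after 15 min compound preincubation.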
HT1080 IDH1KD tx: qHTS for induction of synthetic lethality in tumor cells producing 2HG: qHTS for the HT-1080-IDH1KD cell line | HT-1080 IDH1 knockdown viability, ATP luminescence, 48 h | Potency, µM (top dose mostly 46.1 µM), hits mostly cytotoxic | 2% of 360,000 active
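Knockdown cells (IDH1KD HT-1080) received compounds 2 h after plating at 750 cells/well and were kept 48 h at 37 °C in 5% FBS RPMI. A CellTiter-Glo luminescence read gave % activity for curve fitting.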
Numbers stand for hits; . = inactive; ? = inconclusive; / = no result shown; [ ] = another dose, or the depositor's remark. Unless noted, calls come from the whole dose curve; as a rule, active = well fitted curve in the direction sought with a large enough effect; inconclusive = small, poorly fitted or top-dose-only effect, or another doubt; inactive = no such curve, though single readings can be large; an effect the other way counts as inactive or inconclusive.

SMILES | IL-1B inflam inh | DT40 TDP1 CPT | HT1080NT lethal | TDP1 cell noCPT | ALOX12 inh | HT1080 IDH1KD tx
C=CCOc1c(Br)cc(CNn2nnnc2N)cc1OC | . | . | . | 7.3µM | . | .
CC(C)C(NS(=O)(=O)c1ccccc1)c1cccs1 (stereo not drawn) | / | / | / | / | . | /
CN(C)c1ccc(NC(=O)CCCc2c[nH]c3ccccc23)cc1 | / | / | / | / | . | /
Cc1ccc(S(=O)(=O)N2CCN(C(=O)c3ccco3)CC2)c(C)c1 | . | . | . | . | . | .
O=C(Nc1ccc(Cl)cc1)C1=Cc2ccccc2OC1 | . | ? | . | 23µM | . | ?
CN(C)c1ccc(-c2ccnc3c2CC(C)(C(=O)Nc2ccc4c(c2)OCO4)O3)cc1 (stereo not drawn) | . | . | . | . | . | .
NS(=O)(=O)c1ccc(CNc2nc(-c3cccnc3)nc3ccccc23)cc1 | ? | ? | . | 15µM | . | .
Cn1cc(C(C(=O)O)N2CCN(Cc3cccc(Cl)c3)CC2)c2cc(C(=O)O)ccc21 (stereo not drawn) | / | / | / | / | . | /
COc1ccccc1NC(=O)Nc1nc(CC(=O)Nc2ccc(N(C)C)cc2)cs1 | ? | ? | . | ? | ? | .
COc1cc(C(O)c2nc(-c3cc4ccccc4o3)cs2)ccc1F (stereo not drawn) | . | 21µM | ? | 23µM | ? | ?
COc1ccc(Cc2c(C)nn(-c3nc(CC(=O)Nc4ccccc4)cs3)c2C)cc1 | / | / | / | / | . | /
CC1CCCN(CCCOc2ccc(Cl)cc2Br)C1 (stereo not drawn) | . | ? | . | ? | ? | .
CCOC(=O)C1=C(C)N=c2s/c(=C/c3cccc([N+](=O)[O-])c3O)c(=O)n2C1c1cc(OC)c(OC)c(OC)c1 (stereo not drawn) | . | ? | . | 7.3µM | ? | .
CC(C)CNC(=O)C(Cc1ccccc1)NC(=O)c1ccccc1 (stereo not drawn) | / | / | / | / | . | /
CC(C)(C)OC(=O)N(CCc1ccccc1)Cc1ccc(OCc2cccc(NC(=O)/C=C/c3ccccc3)c2)cc1 | . | . | . | . | . | .
CC(=O)c1ccc(NC(=O)C2CC(=O)N(C(C)(C)C)C2)cc1 (stereo not drawn) | / | / | / | / | . | /
COCC(=O)N/N=C/c1c(C)[nH]n(-c2ccccc2)c1=O | . | 18µM | . | 16µM | . | .
Cc1ccc(NC(=O)CN2CCCC2c2ccc(F)cc2)cc1 (stereo not drawn) | / | / | / | / | . | /
O=C1CC(c2noc(-c3ccc(-c4ccccc4)cc3)n2)CN1c1ccc(F)cc1 (stereo not drawn) | / | / | / | / | . | /
Cc1cccc(Cn2c(SCc3ccc(C(=O)NCCc4ccccc4)cc3)nc3ccncc32)c1 | / | ? | / | 13µM | . | /
O=C(NCc1ccco1)C1CCCN1C(=O)Nc1ccc(Cl)cc1 (stereo not drawn) | . | ? | . | 16µM | . | .
COc1ccccc1NC1=C(NC(C)=O)C(=O)c2ccccc2C1=O | . | 18µM | ? | ? | . | ?
C[n+]1ccc(/C=N/Nc2nc(Cl)c(C#N)c(Cl)c2Cl)cc1 | -59 | ? | ? | ? | . | .
O=C(COc1ccc(Cl)cc1)Nc1nc(-c2cccs2)cs1 | . | ? | . | ? | . | .
COc1ccc(-c2noc(C(=O)O)c2[C@@H](C)NC(=O)c2cc(C)n(C)n2)cc1 | / | / | / | / | . | /
SMILES | IL-1B inflam inh | DT40 TDP1 CPT | HT1080NT lethal | TDP1 cell noCPT | ALOX12 inh | HT1080 IDH1KD tx
CN=c1sc2ccccc2n1CC(O)COc1ccccc1 (stereo not drawn) | . | ? | . | 18µM | . | .
COc1cccc(-c2ccc(C3=CC(=O)CC(C)(C)C3=O)cc2)c1OC | . | ? | . | 21µM | ? | .
COc1ccc(N2CCN(C(=O)C3CCN(c4nc5ccc(C)cc5[nH]4)CC3)CC2)cc1 | / | 10µM | / | 8.2µM | ? | /
CC1(C)CC2CC(C)(CN2S(=O)(=O)c2cccc(N)c2)C1 (stereo not drawn) | . | ? | . | ? | . | .
N#Cc1cnc(Nc2nc3ccccc3o2)nc1-c1ccc(Cl)cc1 | / | / | / | / | . | /
COc1ccc(OC)c(NC(=O)COCc2cc(-c3ccc(F)cc3)on2)c1 | / | 18µM | / | ? | . | /
COc1ccc(OC)c(CNC(=O)c2c(C)oc3ncn(CC(C)C)c(=O)c23)c1 | / | ? | / | 16.4µM | ? | /
O=C(CNC(=O)c1ccc(F)cc1)N/N=C/c1cc(Br)ccc1OC(=O)/C=C/c1ccco1 | . | 9.2µM | ? | 2.6µM | . | ?
O=C(NC(=S)NNC(=O)c1ccccc1O)c1ccc([N+](=O)[O-])cc1 | . | 26µM | . | 15µM | . | .
O=C([C@@H]1C[C@H](F)CN1S(=O)(=O)Cc1ccccc1Cl)N1CCc2ccccc2C1 | / | / | / | / | . | /
COc1ccc2cc3c(N)nn(C(=O)Cc4ccccc4OC)c3nc2c1 | -60 | 9.2µM | . | 9.2µM | . | .
Cc1ccccc1OCCCCn1c(C2CC(=O)N(c3ccccc3Cl)C2)nc2ccccc21 (stereo not drawn) | / | ? | / | . | ? | /
CCO[C@H]1CN(C(=O)CCc2ccc(-c3ccc(Cl)cc3)[nH]2)C[C@@H]1O | / | / | / | / | . | /
COc1cc2c(cc1OC)C(C)N(C(C)=O)CC2 (stereo not drawn) | . | . | . | . | . | .
Cc1ccccc1C(=O)N1CCC(CCC(=O)NCCc2c[nH]c3ccccc23)CC1 | / | / | / | / | . | /
CC(=O)c1cc(-c2ccccc2)n(CC(=O)NC2CCCCCC2)c1C | / | ? | / | ? | . | /
CCC1(C)Cc2c(sc3c2c(=O)n(C)c2nnc(SCc4ccccc4)n32)CO1 (stereo not drawn) | . | 18.4µM | . | ? | . | .
CCOc1ccc(N2C(=O)CCC2(C)C(=O)NC2CCCC2)cc1 (stereo not drawn) | / | / | / | / | . | /
Cc1ccc(CNC(=O)N2CCC3(CC2)Nc2ccccc2-n2cccc23)cc1 | / | / | / | / | . | /
Cc1cc(C)cc(NC(=O)CN2C(=O)CCc3cc(S(=O)(=O)N4CCCCC4)ccc32)c1 | / | 16.4µM | / | ? | . | /
CC(C)(C)c1ccc(CNc2ccc([N+](=O)[O-])cn2)cc1 | . | ? | . | 23µM | . | .
Cc1ccc(C)c(S(=O)(=O)NCCCc2ccccc2)c1 | -57 | . | . | . | . | .
O=C(CN1CCC(C(=O)c2ccc(F)cc2)CC1)Nc1ccccc1 | . | ? | ? | . | . | ?
Cc1cccc(N=Nc2ccc(O)c3ncccc23)c1 | . | 7.31µM | ? | 6.51µM | ? | 7.31µM
NC(=O)CN1CCC(c2nc3ccccc3o2)CC1 | / | / | / | / | . | /
CNC(=O)c1ccc2c(c1)C1(CCN(CC3CC3)C1)CN2Cc1ccccc1 (stereo not drawn) | / | / | / | / | . | /
CC(NC(=O)c1ccsc1)C1CCCO1 (stereo not drawn) | / | / | / | / | . | /

Screening results as filed in PubChem BioAssay.
